# This is a sample that favours compounds with a hit; in the whole collection about 3.6% have one here.
# Anthrax LF prot: Bacillus anthracis LF protease inhibitors, primary screen, biochemical, multiplex microsphere, MLPCN library; Lethal factor (Bacillus anthracis), P15917; multiplex microsphere protease cleavage assay; inhibition, % at 10 µM; 360,000 tested, 0.12% active; AID 588501, 2011
# Autofluor counter: counter-screen for toxin protease inhibitors: compound fluorescence; fluorescence intensity (concentration not given with the values); AID 624483; compound autofluorescence counterscreen, microsphere flow cytometry; active compounds read high; 360,000 tested, 3.1% active; in the data active = fluorescence intensity above about 16000; inconclusive = no clear call, values can overlap the other calls
# 3CLpro inhibitor: SARS-CoV 3CLpro protease inhibitors, primary screen, biochemical, quenched FRET. Replicase polyprotein 1ab (Severe acute respiratory syndrome coronavirus), P0C6X7. recombinant SARS-CoV 3CLpro, quenched FRET peptide cleavage. inhibition, % at 6 µM. 290,000 tested, 0.14% active. AID 1706, 2009; in the data active = inhibition above about 12%
# BoNT F protease: BoNT/F light chain protease inhibitors, primary screen, biochemical, flow cytometry, MLPCN library; Botulinum neurotoxin type F light chain protease (Clostridium botulinum); Multiplex microsphere protease cleavage assay; inhibition, % at 10 µM; 360,000 tested, 0.22% active; AID 588497, 2011; in the data active = inhibition above about 35%, passing the limit was not always enough; inconclusive = no clear call, values can overlap the other calls
# BJeLR viability: MLPCN primary cell-based screen for lethality selective to Ras in HRASV12 cells; BJeLR (HRASV12) viability, CellTiter-Glo ATP luminescence, 48 h; 300,000 tested, 0.17% active; AID 1554, 2009; inhibition, % (no concentration beside the values); in the data active = inhibition above about 50%; inconclusive = no clear call, values can overlap the other calls
# BoNT-A LC inh2: BoNT/A light chain protease inhibitors, primary screen, biochemical, flow cytometry, MLPCN library; 360,000 tested, 0.17% active; AID 588499, 2011; Botulinum neurotoxin type A light chain protease (Clostridium botulinum A str. ATCC 3502); inhibition, % at 10 µM; multiplex microsphere protease substrate cleavage
# Hits are given with their value; n = inactive; u = inconclusive; x = no result shown; ! = a repeat was not active. Cut-off read from the data, not from the text of the source, unless noted: active = inhibition above about 30%; inconclusive = no clear call, values can overlap the other calls; inactive = below that.
SMILES,Anthrax LF prot,Autofluor counter,3CLpro inhibitor,BoNT F protease,BJeLR viability,BoNT-A LC inh2
Cc1ccccc1CN(c1ccc(C(N)=O)cc1)S(C)(=O)=O,n,16249,n,n,n,n
CCOc1ccc(-c2nnn(CCC(=O)O)n2)cc1OC,n,21762,n,n,n,n
COc1ccc(CN2CCC(=O)NC2=O)cc1,n,25338,n,n,n,n
CCOc1ccccc1C=C1SC(=S)N(CC)C1=O,n,n,x,n,x,n
Cc1ccccc1CSc1nnc([C@@H]2CCCN2)o1,n,n,n,n,n,n
O=C(CC(Nc1ccccc1)C(=O)O)c1ccccc1 (stereo unspecified),n,n,x,42,n,n
CCCNc1c(N)n(-c2ccccc2)c(=O)[nH]c1=O,n,21763,n,n,n,u
COc1ccc(OCc2nnc(SCC(N)=O)n2-c2ccccc2OC)cc1,n,19312,n,n,n,n
O=C(Cc1ccc(-c2ccccc2)cc1)NCc1cccnc1,n,n,n,n,n,n
Cc1cc(C)cc(OCc2ccc(C(=O)O)o2)c1,n,n,n,n,n,n
CCC(C)NC(=O)Nc1ccc2c(c1)N(C)C(=O)c1ccccc1S2 (stereo unspecified),n,16200,n,n,n,n
COc1ccc(-c2cn3cccnc3n2)cc1NC(=O)c1ccc(Br)o1,n,20830,n,n,n,n
CCN(CC)S(=O)(=O)c1cc(NC(=O)COC(=O)CCc2nc3ccccc3s2)ccc1C,n,22825,n,n,n,u
COc1ccc(NC(=O)CSc2nnc(-c3ccccc3)n2N)cc1,n,n,n,n,n,n
O=C(CSc1nnc(CN2CCOCC2)n1-c1ccccc1)N1CCc2ccccc21,n,n,n,n,n,n
C=C(C)CCC(C)N1CCC(n2nccc2NC(=O)CCCc2ccccc2)CC1 (stereo unspecified),n,n,n,n,n,n
Nc1c(-c2ccccc2)n[nH]c1-c1ccccc1,n,23500,n,n,n,u
Cn1c(=O)c2c(nc(CN3CCN(C(=O)c4ccco4)CC3)n2Cc2cccc(Cl)c2)n(C)c1=O,n,22343,n,n,n,n
COc1cc(OC)cc(-c2nc3cc(C)ccc3o2)c1,n,22263,n,n,n,n
Cc1ccc(N(CC(=O)N2CCn3c2nc2ccccc23)S(=O)(=O)c2c(C)n[nH]c2C)cc1,n,17135,n,n,n,n
O=c1[nH]c(=O)n(Cc2ccco2)c(O)c1C=NCc1ccc2c(c1)OCO2,n,22050,n,n,n,n
CCN(CC)c1ccc(O)c(C=Nc2ccc(C)c(C)c2)c1,n,n,n,n,n,50
CCOC(=O)c1c(-n2c(C)cc(C=C3C(=O)NC(=S)NC3=O)c2C)sc2c1CCCC2,38,n,n,n,n,36
CC(=O)Nc1ccc(C(=O)N2CCCCC2c2cc(C(=O)NC(C)C)no2)cc1 (stereo unspecified),n,n,x,n,x,n
CC1(C)NC(=O)N(CCOCCOc2cccc(Oc3ccccc3)c2)C1=O,n,n,n,n,n,n
SMILES,Anthrax LF prot,Autofluor counter,3CLpro inhibitor,BoNT F protease,BJeLR viability,BoNT-A LC inh2
O=C(NCC(=O)N1CCCC(C(F)(F)F)C1)c1cccs1 (stereo unspecified),n,u,x,n,x,n
CN(C)S(=O)(=O)c1ccc(C(=O)N(c2ccccn2)c2ccccn2)cc1,n,22500,n,n,n,n
CCCC1=C(C(=O)OCC)C(c2ccc(F)cc2)n2ncnc2N1 (stereo unspecified),n,n,n,n,n,n
COc1ccccc1NC(=O)C1CCCCN1S(=O)(=O)c1ccc(F)cc1 (stereo unspecified),n,16434,n,n,n,n
COc1ccc2cc([C@H](C)C(=O)N(C)Cc3ccccc3N3CCCC3)ccc2c1,n,21814,n,n,n,n
Cc1ccccc1N=C1C(=O)Nc2ccccc21,n,n,x,n,x,n
COc1ccc(C(CNC(=O)c2cccc(Br)c2)N2CCCC2)cc1 (stereo unspecified),n,28340,n,n,n,n
CCOC(=O)c1nc(-c2ccc(OC)c(OC)c2)no1,n,n,n,n,n,n
Cc1cc(NC(=O)CSc2nnc(COc3cccc(C)c3C)n2C)no1,n,n,n,n,n,n
CCC(=O)N1CCC1(C)C(=O)NCc1ccccc1SC (stereo unspecified),n,n,x,n,x,n
CC1(C)CC(=O)C=C(c2ccc(Oc3ccccc3)cc2)C1=O,n,n,x,n,x,n
CSc1nc2ccc(Nc3nc(N4CCOCC4)nc(N4CCOCC4)n3)cc2s1,n,23477,n,n,x,n
N#CCC1c2ccccc2CCN1C(=O)Nc1ccc(C(F)(F)F)cc1 (stereo unspecified),n,16726,n,n,n,n
N#CC1=C(SCc2ccccc2)NC(=O)CC1c1ccco1 (stereo unspecified),n,20548,n,n,n,n
COc1ccc(CN2CC(C(=O)NCCc3ccccc3)CC2=O)cc1 (stereo unspecified),n,17837,n,n,n,n
Cc1cc(C)cc(NC(=O)CSc2nnc(-c3ccc(S(=O)(=O)N4CCCC4)cc3)o2)c1,n,n,n,n,n,n
CCc1ccc(NC(=O)C(C)OC(=O)CCC(=O)c2cccs2)cc1 (stereo unspecified),n,n,n,n,n,n
CCCN(CC(=O)Nc1ccccc1C)C(=O)c1ccc(N2CCCCC2)c([N+](=O)[O-])c1,n,n,x,n,n,n
CCOc1cccc(CN2CCN(c3cccc(C(F)(F)F)c3)CC2)c1O,n,n,n,n,n,n
O=C(NCc1cc(Br)cc(Br)c1OC(=O)c1ccccc1[N+](=O)[O-])c1ccccc1,n,n,n,n,n,n
Cc1cc(SCC(=O)c2cccs2)nc2c(C)cccc12,n,16902,n,n,n,n
Cc1ccc(NC(=O)c2ccc(OC(=O)c3ccco3)cc2)cc1,n,n,n,n,n,n
CS(=O)(=O)c1ccc(Cl)c(NC(=O)C2CCCCN2S(=O)(=O)c2ccccc2)c1 (stereo unspecified),n,n,x,n,x,n
CCC1(CC)C(=O)NC(=NCCc2c[nH]c3ccccc23)NC1=O,n,17043,n,n,n,n
COc1ccccc1CNC(=O)CN(C)Cc1ccc(SC)cc1,n,n,n,n,n,n
SMILES,Anthrax LF prot,Autofluor counter,3CLpro inhibitor,BoNT F protease,BJeLR viability,BoNT-A LC inh2
COc1ccc(C2=NN(C(=O)CSc3nc(=O)n4cccc(C)c4n3)C(c3ccc(C)cc3)C2)cc1 (stereo unspecified),n,n,x,n,n,n
COc1cc(CNCc2ccccn2)ccc1OCC(N)=O,n,n,n,n,n,n
CCC1=C(c2cc(OC)c(OC)c(OC)c2)C2(CCCC2)C(=O)O1,n,n,n,n,n,n
Cc1c(C(=O)N2CCCCCC2)c(S(=O)(=O)Nc2cccc(F)c2)c(C)n1C,n,n,n,n,n,n
N#CC(C#N)=NNc1ccc(-n2ccc(C(F)(F)F)n2)cc1,x,x,n,x,59,x
Cc1ccc(CNC(=O)c2ccc(N3CCC4(CC3)CC(c3ccccc3)=NO4)c(N)c2)cc1,n,n,n,n,n,n
